Source: PubChem BioAssay (National Center for Advancing Translational Sciences (NCATS))
Shown are actives, neighbours in structure and some others; about 12% of the full set was active somewhere.
L3MBTL1 inh: inhibitors of human L3MBTL1 | Q9Y468 | AlphaScreen L3MBTL1–H3K9me1 peptide binding | Potency, µM (top dose mostly 57.1 µM), without a hit: top-dose activity, negative = inhibition, hits mostly inhibitors | actives 0.66% (n = 230,000) | AID 485360; further: on the % scale 0 is the no-effect control and ±100 the full control effect; nearly all actives have a fitted effect of over 60% in size
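L3MBTL1 (50 nM) pre-complexed 30 min with biotinylated H3(1-15)K9me1 peptide (75 nM), then compounds added for 30 min at room temperature; AlphaScreen streptavidin donor/nickel chelate acceptor beads (10 ug/mL final) read after 30 min dark incubation.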
Sfp PPTase inh: blocks B. subtilis Sfp PPTase activity | Biochemical Sfp PPTase activity, qHTS | Potency, µM, for the others: largest response in the series, negative = inhibition, actives largely listed as inhibitors | actives 3.5% (n = 310,000) | AID 1490;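 further: the enzyme is Sfp with the accession as filed and its product quenches rhodamine fluorescence; 0% = enzyme reaction without inhibitor and -100% = no enzyme wells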
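Buffer: 50 mM Hepes-Na pH 7.6, 10 mM MgCl2, 0.01% Nonidet P-40, 0.01% BSA. Enzyme 15 nM, pre-exposed to compound 15 min; substrates then added and fluorescence change tracked over 30 min.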
JMJD2A Tudor: blocks the human JMJD2A Tudor domain | O75164 | AlphaScreen JMJD2A-Tudor / H3K4me3 peptide binding | Potency, µM (top dose mostly 114 µM), for the others: at the top dose activity change, negative = inhibition, actives largely listed as inhibitors | actives 4.4% (n = 390,000); further: on the % scale 0 is the no-effect control and ±100 the full control effect; nearly all actives have a fitted effect of over 50% in size
G9a block: blocks human histone lysine methyltransferase G9a; Q96KQ7; G9a H3K9 monomethylation, AlphaScreen, 2 h; Potency, µM (doses to about 102 µM), without a hit: top-dose activity, negative = inhibition, actives largely listed as inhibitors; actives 8.8% (n = 350,000); AID 504332; further: on the % scale 0 is the no-effect control and ±100 the full control effect; nearly all actives have a fitted effect of over 75% in size
Target sequence (Q96KQ7 913-1193 limits assumed): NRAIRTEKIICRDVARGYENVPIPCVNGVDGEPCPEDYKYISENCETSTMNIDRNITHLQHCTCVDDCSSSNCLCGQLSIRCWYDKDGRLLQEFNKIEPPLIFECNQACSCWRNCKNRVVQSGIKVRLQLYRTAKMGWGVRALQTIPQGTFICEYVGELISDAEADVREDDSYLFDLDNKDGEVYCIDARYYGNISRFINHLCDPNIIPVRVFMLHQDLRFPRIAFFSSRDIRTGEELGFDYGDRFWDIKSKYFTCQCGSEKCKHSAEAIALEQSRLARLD
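Signal arises when biotinylated H3K9 peptide, once monomethylated, bridges streptavidin donor and antibody-captured acceptor beads. Enzyme at 20 nM was preincubated 15 min with test compounds; peptide 500 nM and SAM 20 uM then reacted for 2 h.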
BAZ2B inh: inhibitors of human BAZ2B bromodomain; AlphaScreen BAZ2B-H3K14Ac peptide displacement; Potency, µM (highest dose often 114 µM), without a hit: at the highest dose activity change, negative = inhibition, most hits filed as inhibitors; actives 4.4% (n = 360,000); AID 504333; further: on the % scale 0 is the no-effect control and ±100 the full control effect; nearly all actives have a fitted effect of over 60% in size
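In this displacement format the biotinylated H3(5-23) peptide acetylated at Lys14 serves as ligand at 50 nM, with BAZ2B at 50 nM in PBS pH 7.4 containing 0.01% Tween-20. Donor and acceptor beads are 10 ug/mL final.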
HP1b chromo inh: inhibitors of HP1-beta chromodomain binding to methylated histone tails; Potency, µM (doses to about 114 µM), for inactives: top-dose activity change, negative = inhibition, most hits filed as inhibitors; AlphaScreen HP1-beta / biotin-H3K9me3 peptide binding; actives 0.56% (n = 390,000); AID 540317; P83916; further: nearly all actives have a fitted effect of over 70% in size
Target sequence (P83916 whole entry, looked up): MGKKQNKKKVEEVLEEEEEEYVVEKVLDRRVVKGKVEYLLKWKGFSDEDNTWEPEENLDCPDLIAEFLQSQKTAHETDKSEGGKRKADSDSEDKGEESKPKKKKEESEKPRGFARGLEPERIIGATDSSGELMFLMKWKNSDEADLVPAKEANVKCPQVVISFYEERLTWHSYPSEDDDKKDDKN
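Compound inhibition of the preformed complex between 50 nM HP1-beta and 50 nM biotinylated H3K9me3 peptide was read by AlphaScreen. Buffer was PBS pH 7.4 with 0.01% Tween-20. Incubations ran 30 min at room temperature, with 10 ug/mL donor/acceptor beads.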
* marks the source's active call; other numbers are inactive results; ? = inconclusive; / = no result given; ! = repeats disagree; [ ] = dose if it differs, or a comment. The call rests on the fitted dose curve; in most records, active means well fitted curve in the direction sought with a large enough effect; inconclusive means small, poorly fitted or top-dose-only effect, or another doubt; inactive means no such curve, though single readings can be large; an effect the other way counts as inactive or inconclusive. Potency means the concentration at half of the fitted maximal effect.

SMILES | L3MBTL1 inh | Sfp PPTase inh | JMJD2A Tudor | G9a block | BAZ2B inh | HP1b chromo inh
CN1CCN(/N=C/c2c(O)n(Cc3ccc(F)cc3)c(=O)[nH]c2=O)CC1 | -2% | 9% | -10% | 56µM* | -21% | 24%
CC(=O)Nc1cc([As](=O)(O)O)ccc1O | -10% | -12% | -20% | -2%[59 µM] | -37% | 17%
COc1cc(C)cc(CN2CC=C(c3ccccc3)CC2)c1O | -10% | -30% | ? | ? | / | -20%
O=S(=O)(c1ccc(Cl)cc1)c1cc(Cl)c(Cl)cc1Cl | / | -20% | / | / | / | /
NC1=N[C@H](O)[C@H]2C3O[C@]4(O)O[C@H](C(O)[C@@]2(N1)[C@@H]4O)C3(O)CO (stereo partly drawn) | / | 6% | / | 2%[59 µM] | / | /
O=[N+]([O-])c1ccc(-c2[se]c3ccccc3c2I)cc1 | / | -21% | / | ? | / | /
CC[C@H](C)[C@H](NC(=O)[C@H](CCCN=C(N)N)NC(=O)[C@H](CCCN=C(N)N)NC(=O)[C@H](CC(C)C)NC(=O)[C@H](Cc1ccccc1)NC(=O)CNC(=O)CNC(=O)[C@@H](N)Cc1ccc(O)cc1)C(=O)N[C@@H](CCCN=C(N)N)C(=O)N1CCC[C@H]1C(=O)N[C@@H](CCCCN)C(=O)N[C@@H](CC(C)C)C(=O)N[C@@H](CCCCN)C(=O)O | / | ? | / | 37%[59 µM] | / | /
COC(=O)c1ccc(NS(=O)(=O)NC(=O)c2cn(C)c3ccccc23)cc1 | / | 23% | -13% | 79µM* | ? | 12%[57 µM]
COc1cc(N2CCOCC2)ccc1C=C1C(=O)NC(=O)NC1=O | 25% | 56µM* | -10% | 79µM* | 0% | -12%
CC(=O)O[C@@H]1C[C@@]2(C)C(c3ccoc3)C[C@H]3O[C@]32[C@]2(C)C(=O)C(O)=C3C(C)(C)C(=O)C=C[C@]3(C)C12 (stereo partly drawn) | / | -6% | / | / | / | /
CN1/C(=C\C=Nc2ccccc2)C(C)(C)c2ccccc21 | -5% | 79µM* | -14% | 79µM* | ? | 17%
C[N+]12CCC(CC1)C(=C(c1ccccc1)c1ccccc1)C2 | 11% | -10% | -13% | 3.5µM* | 4% | 12%
CCCCC/C=C\C/C=C\C/C=C\C/C=C\CCCC(=O)NCc1ccoc1 | / | 22µM* | / | 14µM* | / | /
O=C(Nc1cccc(F)c1)N1CCCC2(CCN(C(=O)Oc3ccccc3)CC2)C1 | / | 9% | / | 3%[12.7 µM] | / | /
COc1ccccc1N1CCN(Cc2c(F)cccc2Cl)CC1 | / | -2% | 3% | ? | ? | 29%
O=C1Nc2ccccc2/C1=C/c1nc2ccccc2c(=O)n1-c1ccc(O)cc1 | / | ? | -26% | / | 40µM* | -22%
CC(C)c1ccc(Oc2cccc3c2S(=O)(=O)N(C2CCCC2)CC(COCc2ccccc2)O3)cc1 (stereo not drawn) | / | / | -6% | / | / | 64%
CCOc1ccccc1CN(CCc1ccc2c(c1)OCO2)Cc1ccc(CC)cc1 | / | / | 5µM* | ? | 40µM* | ?
CNC(C(=O)c1ccccc1)C(OC(C)=O)c1cccc([N+](=O)[O-])c1 (stereo not drawn) | -7% | 22% | -35% | 50µM* | -24% | 6%
Oc1ccc2c3c1O[C@H]1c4[nH]c5c(c4C[C@@]4(O)[C@@H](C2)N(CC2CC2)CC[C@]314)C[C@@]1(O)[C@H]2Cc3ccc(O)c4c3[C@@]1(CCN2CC1CC1)[C@H]5O4 | / | -15% | / | 14µM* | / | /
NC(=O)c1ccc(N=Nc2c(O)[nH]c(=O)[nH]c2=O)cc1 | 8% | 14% | / | 18% | -2% | /
C[C@]12CCC(=O)C=C1CCc1ccc(O)cc12 | / | 0% | / | / | / | /
Cc1cccc(N2C(=O)NC(=O)/C(=C\c3cc(C)n(-c4sc5c(c4C#N)CCCC5)c3C)C2=O)c1C | 0% | 35µM* | ? | 16µM* | ? | -20%
N#C/C(=C/c1ccc(O)c(O)c1)C(N)=S | / | / | / | 7.5µM* | / | /
CCN(CCCl)c1cc(CN(C)C)cc(NC(=O)c2ccc(C(=O)Nc3cc(CN(C)C)cc(N(CC)CCCl)c3)cc2)c1 | / | / | 13µM* | / | / | 10µM*
SMILES | L3MBTL1 inh | Sfp PPTase inh | JMJD2A Tudor | G9a block | BAZ2B inh | HP1b chromo inh
C/C(=C\c1csc(C)n1)[C@@H]1C[C@@H]2O[C@]2(C)CCC[C@H](C)[C@H](O)[C@@H](C)C(=O)C(C)(C)[C@@H](O)CC(=O)O1 | / | 13% | / | 7%[12.7 µM] | / | /
COc1ccc(OCC(=O)N2CCN(Cc3cc(=O)n4nc(-c5ccc(OC)cc5)sc4n3)CC2)cc1 | / | / | -30% | 1%[59 µM] | 2% | 17%[57 µM]
CN(C)CC1CCCCC1OC(=O)Cc1ccc(Cl)c([N+](=O)[O-])c1 (stereo not drawn) | / | -6% | 14µM* | ? | ? | ?
CCN1C[C@@]2(COC)C3[C@@H](OC)C4[C@@H]1C3([C@@H]1C[C@]3(O)[C@H](OC(=O)c5ccccc5)[C@@H]1[C@]4(OC(C)=O)[C@@H](O)[C@@H]3OC)[C@H](OC)C[C@H]2O | / | / | / | 21%[59 µM] | / | /
S=P(c1ccccc1)(c1ccccc1)c1c[nH]c2ccccc12 | / | / | -35% | / | / | /
CN1C(=O)C(Cc2cccc3ccccc23)C(=O)N(C)C1=O | -8% | -46% | -34% | ? | 12% | 20%
CCOC(=O)NC(O)C(Cl)(Cl)Cl (stereo not drawn) | / | 15% | / | -1%[12.7 µM] | / | /
C/C(CC(=O)N1CCN(C=O)CC1)=N\NC(=O)c1cccc([N+](=O)[O-])c1 | -10% | -9% | -14% | 20% | ? | 12%
CN(C)C(=O)Oc1ccc(Cl)c2ccccc12 | / | -6% | 13% | -39%[12.7 µM] | -5% | 64%
CN1C(=O)C(Cc2ccc(OCc3ccccc3)cc2)C(=O)N(C)C1=O | / | -27% | -12% | 79µM* | -20% | 46%
O=C(O[C@@H]1Cc2c(O)cc(O)cc2O[C@@H]1c1cc(O)c(O)c(O)c1)c1cc(O)c(O)c(O)c1 | / | 11µM* | / | 1.8µM* | 8.9µM* | /
COc1cc(C=C2C(=O)NC(=O)NC2=O)cc(OC)c1OC | 7% | 32µM* | -9% | 22%[2.33 µM] | -10% | 19%
Cc1ccc(N2C(=O)NC(=O)/C(=C\C=C\c3ccco3)C2=O)cc1C | ? | -71% | ? | 10µM* | 45µM* | ?
C[C@H](N)CN1CCc2ccc(Br)cc21 | / | / | -25% | 45µM* | / | 13%
CC1(C)OC(c2ccccc2)=C/C(=C/C=C2C(=O)NC(=O)NC2=O)O1 | / | -29% | -31% | 35µM* | -37% | -4%
O=C(O)COc1nc(Cl)c(Cl)cc1Cl | / | 8% | / | / | / | /
OCC1CCCN2CCCCC12 (stereo not drawn) | / | 15% | / | 28%[59 µM] | / | /
c1ccc(Nc2ccc(Nc3ccccc3)cc2)cc1 | ? | / | 20µM* | 10%[0.501 µM] | 28µM* | ?
CCCCN1C(=O)/C(=C/C=C/c2ccco2)C(=O)NC1=S | 3.5µM* | 28µM* | 22µM* | 7.9µM* | 35µM* | 35µM*
CC(=O)O[C@H]1CC[C@]2(C=O)C3CC[C@]4(C)[C@@H](C5=CC(=O)OC5)CC[C@]4(O)C3CC[C@]2(O)C1 (stereo partly drawn) | / | 21% | -8% | / | / | 21%
COc1ccc(OC)c(C2C(C#N)=C(N)Oc3c2c(C)nn3-c2ccc(C)cc2)c1 (stereo not drawn) | -3% | 17% | -18%[11.4 µM] | 25µM* | 50µM* | ?
O=C(CCN1CCN(c2ccccc2)CC1)c1ccc(Br)cc1 | / | -5% | -32% | 20µM* | ? | 21%
Cc1cccc(OCC(=O)N2CCN(CCc3ccccn3)CC2)c1 | / | / | -3% | 1%[59 µM] | -22% | 35%
O=C(CNC(=O)c1cccs1)OCC(=O)c1ccc([N+](=O)[O-])cc1 | 60% | -12% | 2% | 17%[0.501 µM] | 1% | 59%
